High-throughput results deposited in PubChem by The Scripps Research Institute Molecular Screening Center.
Hits are enriched below; roughly 3.4% of the tested compounds scored in any of these assays.
KLK7 zymogen act: proKLK7 zymogen activators, primary screen, biochemical, fluorescence intensity; Kallikrein-7 (Homo sapiens), P49862; purified proKLK7, EDANS-DABCYL substrate fluorescence; 100% is mature enzyme control, 0% vehicle; activation, % at 7 µM; 370,000 tested, 0.9% active; AID 652039, 2013;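 active = activation above the mean of all tested compounds plus 3 SD, computed per campaign excluding outliers beyond control limits, cut at about 13% in these data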
Target sequence (P49862 whole entry, looked up): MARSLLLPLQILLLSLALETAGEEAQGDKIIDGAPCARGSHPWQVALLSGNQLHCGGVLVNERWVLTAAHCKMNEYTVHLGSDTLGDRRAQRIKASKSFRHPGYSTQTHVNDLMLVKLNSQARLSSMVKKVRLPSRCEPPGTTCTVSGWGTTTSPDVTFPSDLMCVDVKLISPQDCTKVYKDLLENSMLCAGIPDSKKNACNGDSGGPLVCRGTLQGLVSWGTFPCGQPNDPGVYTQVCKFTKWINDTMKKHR
HGIII-sPLA2 inh: human group III sPLA2 inhibitors, primary screen, biochemical, QFRET, BODIPY PC-A2 liposome substrate. QFRET BODIPY PC-A2 liposome hydrolysis, fluorescence. inhibition, % at 12.2 µM. Group 3 secretory phospholipase A2 (Homo sapiens), Q9NZ20. 370,000 tested, 0.56% active;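 active = inhibition above mean plus 3 SD of compounds lying within the high and low control bounds, cut at about 19% in these data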;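 also: 0% = median of test compound wells and 100% = no enzyme DMSO wells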
PLC-beta3 inh: human PLC-beta3 inhibitors, primary screen, biochemical, fluorescence; Purified PLC-beta3, fluorogenic substrate; inhibition, % at 12.2 µM; 370,000 tested, 0.18% active; AID 720704, 2013;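 also: 0% = median of compound wells on plate and 100% = full blocker control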
ADAM10 inh: human ADAM10 inhibitors, primary screen, biochemical, QFRET, HTS; recombinant ADAM10, EDANS/DABCYL FRET peptide cleavage, 3 h; inhibition, % at 7 µM; 370,000 tested, 0.62% active;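 active = inhibition above a per-campaign cutoff equal to the mean of compounds falling between control-based bounds plus 3 SD, cut at about 20% in these data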;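 also: 0% = DMSO wells while the 100% control is not disclosed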
ADAM17 inh: ADAM17 inhibitors, primary screen, biochemical, QFRET | recombinant ADAM17, EDANS/DABCYL FRET peptide cleavage | AID 720648, 2013 | 370,000 tested, 0.83% active | inhibition, % at 6.95 µM;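 active = inhibition above the mean of compounds lying between control limits plus 3 SD, set per campaign, cut at about 8.5% in these data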;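 also: 0% = DMSO-only wells as the low control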
PLCg1 inh: PLC-gamma1 enzyme inhibitors, primary screen, biochemical, fluorescence, purified enzyme. 1-phosphatidylinositol 4,5-bisphosphate phosphodiesterase gamma-1 (Homo sapiens), P19174. AID 720700, 2013. inhibition, % at 12.2 µM. 370,000 tested, 0.84% active. fluorogenic substrate; in the data active = inhibition above about 9.5%
ADAM10 confirm: human ADAM10 inhibitors, confirmation, biochemical, QFRET, triplicate | shares compounds with ADAM10 inh | ADAM10 QFRET peptide cleavage, EDANS fluorescence | inhibition, % at 6.95 µM | 2,100 tested, 1% active;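 active = inhibition above about 20% chosen separately for each screening run, limit read from the data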;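 also: 0% = DMSO wells and 100% = marimastat wells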
ADAM17 counter: ADAM17 inhibitors, counter-screen for ADAM10 exosite inhibitor project, biochemical, QFRET, high throughput | shares compounds with ADAM10 inh | ADAM17 QFRET peptide cleavage, EDANS fluorescence | inhibition, % at 6.95 µM | 2,100 tested, 0.5% active | AID 743214, 2013;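 active = mean triplicate inhibition above the solvent-only control wells' mean plus 3 SD, cut at about 12% in these data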;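 also: 0% = DMSO wells and 100% = marimastat wells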
ADAM10 ctr: ADAM10 inhibitors, counter-screen for ADAM17 exosite inhibitor project, biochemical, FRET, human ADAM10; 2,900 tested, 47% active; shares compounds with ADAM17 inh; inhibition, % at 6.95 µM; recombinant ADAM10, EDANS/DABCYL FRET peptide cleavage, 3 h;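 active = mean inhibition over the triplicate runs exceeds the activity threshold set in the earlier primary screen, cut at about 20% in these data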;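 also: 0% = DMSO wells and 100% = marimastat wells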
ADAM17 confirm: ADAM17 inhibitors, hit retest, confirmation, biochemical, QFRET peptide cleavage | recombinant ADAM17, EDANS/DABCYL QFRET peptide cleavage | inhibition, % at 6.95 µM | shares compounds with ADAM17 inh | 2,900 tested, 65% active | AID 743257, 2014;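 active = mean inhibition across replicates above the hit cutoff set in the primary screen, cut at about 8.5% in these data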;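 also: 0% = DMSO wells and 100% = marimastat wells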
PLCg1 ctr: PLC-gamma1 enzyme inhibitors, counter-screen for PLC-beta3 inhibitor project, biochemical, fluorescence. shares compounds with PLCg1 inh. inhibition, % at 12.3 µM. 3,300 tested, 3.1% active. purified PLC-gamma1, fluorogenic substrate; in the data active = inhibition above about 9.5%
PLCbeta3 conf: PLC-beta3 inhibitor confirmation, biochemical, fluorescence, purified enzyme. fluorogenic substrate fluorescence. shares compounds with PLCg1 inh. inhibition, % at 12.3 µM. 3,300 tested, 1% active
Starred values were filed as active, the others as inactive; · = no result given. Rule as the data show it, unless noted: active = inhibition above about 11%; inactive = the rest.

SMILES	KLK7 zymogen act	HGIII-sPLA2 inh	PLC-beta3 inh	ADAM10 inh	ADAM17 inh	PLCg1 inh	ADAM10 ctr	ADAM17 confirm	others
COC(=O)C1=C(C(=O)OC)C2c3ccccc3C1c1ccccc12	0.5	-8.1	4.0	11.9	10.7*	8.7	7.2	3.1
c1ccc(-c2ccc3c(c2)CNCc2cnnn2-3)cc1	0.4	8.6	-2.7	-13.0	-3.6	0.5	·	·
N#Cc1ccc(NC(=O)CN2CCN(C(=O)c3cccs3)CC2)cc1Cl	-0.1	-2.7	-0.7	-8.3	-2.7	3.3	·	·
Cc1cc(C)c2c(ccc3cccc[n+]32)c1	0.0	-1.9	-4.5	-31.1	-10.8	-0.9	·	·
O=P(NS(=O)(=O)c1ccccc1)(Oc1ccccc1)Oc1ccccc1	-0.1	-28.6	3.8	2.3	8.7*	3.6	-1.8	2.2
O=C(NN=Cc1ccc(N(CCCl)CCCl)cc1)C(=O)c1c[nH]c2ccccc12	-6.3	-12.9	-190.6	10.7	14.5*	-149.8	11.1	13.4*
COc1ccc(/C=C/C=C2C(=O)NC(=S)NC2=O)cc1	0.7	-2.7	-41.3	-16.3	-6.5	-27.5	·	·
Cc1cc(=O)oc2c(C)c(OCC(=O)N3CCN(Cc4ccccc4)CC3)ccc12	0.5	3.0	-40.6	-184.2	-59.3	-23.8	·	·
CCOC(=O)C(O)(c1ccc(NC(=S)NC(=O)c2ccc(Cl)cc2Cl)cc1)C(F)(F)F (configuration not stated)	0.2	-7.1	-0.1	17.6	9.6*	-3.6	24.4*	14.2*
CCC(c1nnnn1Cc1ccccc1)N1CCC2(CC1)C(=O)NCN2c1ccccc1 (configuration not stated)	-0.1	-8.4	5.7	2.4	10.2*	8.0	18.3	11.9*
CCC(C)C1NC(=O)C(NC(=O)C(CC(C)C)N(C)C(=O)C2CCCN2C(=O)C(C)O)C(C)OC(=O)C(Cc2ccc(OC)cc2)N(C)C(=O)C2CCCN2C(=O)C(CC(C)C)NC(=O)[C@H](C)C(=O)[C@H](C(C)C)OC(=O)CC1O (some centres not stated)	0.1	-20.2	7.2	25.9*	11.8*	18.4*	2.4	5.0	ADAM10 confirm=-0.3;ADAM17 counter=-0.7;PLCg1 ctr=-4.4;PLCbeta3 conf=0.2
CCc1ccc(NC(=O)CCNC(=O)N2C[C@H]3C[C@@H](C2)c2cccc(=O)n2C3)cc1	-0.4	-0.1	7.1	-3.2	-0.4	1.2	·	·
Cc1ccc(Cn2nnnc2CN2CCC(n3nnc4cc(C)ccc43)CC2)cc1	-0.1	-42.9	-1.9	9.6	9.3*	5.1	4.3	5.7
CC(=O)N(C)CC#CCN1CCCC(CO)C1 (configuration not stated)	0.0	3.5	0.1	-5.2	-2.8	-1.1	·	·
COC(=O)C1=C(c2ccccc2OCc2ccccc2)C[C@@H]2CC[C@H]1N2C(=O)NCc1cccc(F)c1	0.6	-5.8	0.9	2.7	0.8	0.2	·	·
O=C(NN=Cc1ccc(N(CCCl)CCCl)cc1)c1cc(=O)[nH]c(=O)[nH]1	-0.3	5.6	-2.1	5.2	5.9	7.3	·	·
CCOC(=O)C(O)(c1ccc(NC(=S)NC(=O)c2ccc(Cl)cc2Cl)c(C)c1)C(F)(F)F (configuration not stated)	-0.5	-1.1	-2.0	28.6*	14.6*	4.3	47.4*	23.4*
CCOC(=O)C(O)(c1ccc(NC(=O)Oc2ccccc2)cc1)C(F)(F)F (configuration not stated)	-0.4	0.5	1.7	-1.2	-0.1	-1.1	·	·
COC(=O)C1=C(c2ccccc2OCc2ccccc2)C[C@@H]2CC[C@H]1N2C(=O)NCc1ccc(OC)c(OC)c1	0.8	-10.5	6.9	16.4	11.8*	7.5	6.0	5.7
COC(=O)C1=C(c2ccc(-c3ccccc3)c(F)c2)C[C@@H]2CC[C@H]1N2C(=O)NCCc1ccccc1	-0.5	-12.0	4.7	18.8	9.0*	3.3	13.1	7.3
COC(=O)C1=C(c2ccccc2OCc2ccccc2)C[C@@H]2CC[C@H]1N2C(=O)NCc1ccc(Cl)cc1	-0.5	-16.8	1.2	19.1	9.7*	4.1	17.4	11.3*
COC(=O)C1=C(c2ccc(-c3ccccc3)c(F)c2)C[C@@H]2CC[C@H]1N2C(=O)NCCNC(C)=O	0.5	-1.7	2.6	7.2	2.4	-129.0	·	·
COc1ccc(OCC(=O)Nc2ccc(Cl)cc2C(=O)c2ccccc2)cc1	0.3	8.4	9.4	12.3	9.1*	4.0	-2.9	-1.0
CN1C(=O)NC(=O)C2(CCCC2)C1=O	0.2	-2.8	2.9	-4.1	-4.1	-1.8	·	·
COc1ccc(C(c2nnnn2Cc2ccccc2)N2CCC3(CC2)C(=O)NCN3c2ccccc2)cc1 (configuration not stated)	-0.4	-9.7	1.2	10.8	5.0	-2.6	·	·
COc1ccc(CC(C)NCCC(c2ccccc2)c2ccccc2)cc1 (configuration not stated)	-0.9	5.6	-2.4	8.6	-4.0	3.9	·	·
O=P(NS(=O)(=O)c1ccc(Br)cc1)(Oc1ccccc1)Oc1ccccc1	-0.3	-56.4	-9.0	0.2	-0.6	-3.4	·	·
